# Targets with a hit are over-represented here; the source holds about 8,800 in all. About 0.5% of all pairs of compound and target were hits. Values without a mark were called inactive.
# Tests used:
# Assay in all cases: log2 fold change, soluble protein after heating vs DMSO (PISA); higher = thermal stabilisation; K562 lysate, 10 uM; active = over 0.2 and 3.5 SD of the protein, either way, in both replicates (recomputed)
# vemurafenib = compound: CCCS(=O)(=O)Nc1ccc(F)c(C(=O)c2c[nH]c3ncc(-c4ccc(Cl)cc4)cc23)c1F [vemurafenib]
# In short: (§1)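 Pellets of K562 cells were dounce-homogenised in PBS pH 7.4 with 1 mM MgCl2, and the crude extract was held at 1 mg/mL protein for a 30 min treatment with 10 μM compound. Aliquots were heated for 3 min over 48°C-58°C and pooled before NP-40 was added to 0.5% at 4°C. The supernatant from 21,000xg for 90 min was quantified by TMTpro 16plex LC-MS/MS with channel sums equalised. Values are reported from duplicates as log-two fold change in thermal stability relative to solvent controls.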
# [1] = compound: CCCS(=O)(=O)Nc1ccc(F)c(C(=O)c2c[nH]c3ncc(Cl)cc23)c1F
# In short: as §1
# barasertib = compound: CCN(CCCOc1ccc2c(Nc3cc(CC(=O)Nc4cccc(F)c4)[nH]n3)ncnc2c1)CCOP(=O)(O)O [barasertib]
# In short: as §1
# [2] = compound: CC[C@@H]1C(=O)N(C)c2cnc(Nc3ccc(C(=O)NC4CCN(C)CC4)cc3OC)nc2N1C1CCCC1
# In short: as §1
# volasertib = compound: CC[C@@H]1C(=O)N(C)c2cnc(Nc3ccc(C(=O)N[C@H]4CC[C@H](N5CCN(CC6CC6)CC5)CC4)cc3OC)nc2N1C(C)C [volasertib]
# In short: as §1
# [3] = compound: CCn1c(C(=O)N(C2CC2)C2CC2)cc2c3c(ncn3C)c(Nc3cc(C)n(C)n3)nc21
# In short: as §1
# [4] = compound: CCn1cc(-c2ccnc3[nH]c(-c4cccc(CN(C)C)c4)cc23)c(-c2ccc(NC(=O)N(C)C)cc2)n1
# In short: as §1
# [5] = compound: CN1CCC(CNc2ccc3ncc(-c4cccc(OC(F)(F)F)c4)n3n2)CC1
# In short: as §1
# saracatinib = compound: CN1CCN(CCOc2cc(OC3CCOCC3)c3c(Nc4c(Cl)ccc5c4OCO5)ncnc3c2)CC1 [saracatinib]
# In short: as §1
# sotrastaurin = compound: CN1CCN(c2nc(C3=C(c4c[nH]c5ccccc45)C(=O)NC3=O)c3ccccc3n2)CC1 [sotrastaurin]
# In short: as §1
# alvocidib = compound: CN1CC[C@H](c2c(O)cc(O)c3c(=O)cc(-c4ccccc4Cl)oc23)[C@H](O)C1 [alvocidib]
# In short: as §1
# Tubastatin A = compound: CN1CCc2c(c3ccccc3n2Cc2ccc(C(=O)NO)cc2)C1 [Tubastatin A]
# In short: as §1
# [6] = compound: CNC(=O)C1=CC=CC=C1NC2=NC(=NC=C2Cl)NC3=C(C=C(C=C3)N4CCOCC4)OC
# In short: as §1
# defactinib = compound: CNC(=O)c1ccc(Nc2ncc(C(F)(F)F)c(NCc3nccnc3N(C)S(C)(=O)=O)n2)cc1 [defactinib]
# In short: as §1
# [7] = compound: CNc1nc(-c2ccc3c(N)n[nH]c3c2)cc(N2C[C@@H](C(=O)NC3CCCCC3)CC[C@H]2C)n1
# In short: as §1
# encorafenib = compound: COC(=O)N[C@@H](C)CNc1nccc(-c2cn(C(C)C)nc2-c2cc(Cl)cc(NS(C)(=O)=O)c2F)n1 [encorafenib]
# In short: as §1
# [8] = compound: COC(=O)[C@H](CCSC)NC(=O)C1=C(C=C(C=C1)NC[C@H](CS)N)C2=CC=CC=C2
# In short: as §1
# alisertib = compound: COc1cc(Nc2ncc3c(n2)-c2ccc(Cl)cc2C(c2c(F)cccc2OC)=NC3)ccc1C(=O)O [alisertib]
# In short: as §1
# [9] = compound: COc1cc2nc(-c3cc(F)ccc3O)nc(N[C@@H]3CNC[C@H]3C(C)(C)O)c2cc1OC
# In short: as §1
# gefitinib = compound: COc1cc2ncnc(Nc3ccc(F)c(Cl)c3)c2cc1OCCCN1CCOCC1 [gefitinib]
# In short: as §1
# UniProt Q9BYG3, sequence (Q9BYG3 whole entry, looked up): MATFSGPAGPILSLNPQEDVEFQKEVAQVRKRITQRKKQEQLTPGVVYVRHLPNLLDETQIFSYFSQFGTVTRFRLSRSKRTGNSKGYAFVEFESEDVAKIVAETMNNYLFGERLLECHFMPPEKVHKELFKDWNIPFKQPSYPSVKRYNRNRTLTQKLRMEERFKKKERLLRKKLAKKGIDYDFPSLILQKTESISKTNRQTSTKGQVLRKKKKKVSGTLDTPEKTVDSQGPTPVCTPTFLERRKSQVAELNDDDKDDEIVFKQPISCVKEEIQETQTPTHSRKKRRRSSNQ
# UniProt Q96I59, sequence (Q96I59 whole entry, looked up): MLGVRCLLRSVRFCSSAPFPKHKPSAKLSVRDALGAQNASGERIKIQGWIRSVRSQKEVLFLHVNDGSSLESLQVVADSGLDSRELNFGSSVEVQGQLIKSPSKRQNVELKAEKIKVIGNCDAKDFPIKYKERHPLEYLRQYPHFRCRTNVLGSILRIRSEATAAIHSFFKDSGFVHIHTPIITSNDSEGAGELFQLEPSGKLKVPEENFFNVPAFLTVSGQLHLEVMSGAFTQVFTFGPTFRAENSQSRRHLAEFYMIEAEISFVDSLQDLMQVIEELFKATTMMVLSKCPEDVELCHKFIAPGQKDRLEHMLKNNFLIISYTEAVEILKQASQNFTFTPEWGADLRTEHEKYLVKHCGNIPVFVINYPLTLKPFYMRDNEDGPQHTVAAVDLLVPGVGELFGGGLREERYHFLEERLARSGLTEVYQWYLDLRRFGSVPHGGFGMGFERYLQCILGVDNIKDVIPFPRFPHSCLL
# UniProt Q9BSD7, sequence (Q9BSD7 whole entry, looked up): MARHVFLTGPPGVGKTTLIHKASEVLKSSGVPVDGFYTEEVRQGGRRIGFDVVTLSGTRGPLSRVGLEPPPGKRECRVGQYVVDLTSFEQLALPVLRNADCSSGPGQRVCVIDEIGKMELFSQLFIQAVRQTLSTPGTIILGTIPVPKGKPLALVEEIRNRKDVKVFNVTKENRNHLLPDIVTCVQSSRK
# UniProt Q9BZF3, sequence (Q9BZF3 whole entry, looked up): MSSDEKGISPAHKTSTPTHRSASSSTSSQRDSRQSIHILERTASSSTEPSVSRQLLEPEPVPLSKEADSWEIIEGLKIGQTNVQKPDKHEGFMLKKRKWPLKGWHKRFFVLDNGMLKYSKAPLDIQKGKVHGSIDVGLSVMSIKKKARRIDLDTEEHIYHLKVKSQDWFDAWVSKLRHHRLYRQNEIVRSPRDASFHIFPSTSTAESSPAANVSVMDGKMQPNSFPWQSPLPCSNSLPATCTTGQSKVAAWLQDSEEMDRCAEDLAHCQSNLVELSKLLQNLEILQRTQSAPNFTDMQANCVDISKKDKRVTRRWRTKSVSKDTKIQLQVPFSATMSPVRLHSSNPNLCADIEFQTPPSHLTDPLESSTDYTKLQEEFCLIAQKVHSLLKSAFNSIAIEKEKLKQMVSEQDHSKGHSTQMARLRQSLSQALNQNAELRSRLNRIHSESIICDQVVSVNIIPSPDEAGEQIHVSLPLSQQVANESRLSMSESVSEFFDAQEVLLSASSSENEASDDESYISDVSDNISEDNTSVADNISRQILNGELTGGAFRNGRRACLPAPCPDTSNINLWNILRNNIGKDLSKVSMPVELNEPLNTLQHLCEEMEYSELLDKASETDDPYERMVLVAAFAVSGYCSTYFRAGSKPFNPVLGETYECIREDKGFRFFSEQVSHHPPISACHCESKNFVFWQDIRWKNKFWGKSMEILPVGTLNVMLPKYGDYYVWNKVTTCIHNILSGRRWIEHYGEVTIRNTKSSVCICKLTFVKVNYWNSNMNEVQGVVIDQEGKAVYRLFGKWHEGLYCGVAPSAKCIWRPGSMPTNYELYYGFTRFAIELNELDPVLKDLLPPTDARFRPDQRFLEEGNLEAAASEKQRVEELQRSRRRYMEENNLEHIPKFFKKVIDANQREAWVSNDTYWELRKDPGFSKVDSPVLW
# UniProt Q8N1F7, sequence (Q8N1F7 whole entry, looked up): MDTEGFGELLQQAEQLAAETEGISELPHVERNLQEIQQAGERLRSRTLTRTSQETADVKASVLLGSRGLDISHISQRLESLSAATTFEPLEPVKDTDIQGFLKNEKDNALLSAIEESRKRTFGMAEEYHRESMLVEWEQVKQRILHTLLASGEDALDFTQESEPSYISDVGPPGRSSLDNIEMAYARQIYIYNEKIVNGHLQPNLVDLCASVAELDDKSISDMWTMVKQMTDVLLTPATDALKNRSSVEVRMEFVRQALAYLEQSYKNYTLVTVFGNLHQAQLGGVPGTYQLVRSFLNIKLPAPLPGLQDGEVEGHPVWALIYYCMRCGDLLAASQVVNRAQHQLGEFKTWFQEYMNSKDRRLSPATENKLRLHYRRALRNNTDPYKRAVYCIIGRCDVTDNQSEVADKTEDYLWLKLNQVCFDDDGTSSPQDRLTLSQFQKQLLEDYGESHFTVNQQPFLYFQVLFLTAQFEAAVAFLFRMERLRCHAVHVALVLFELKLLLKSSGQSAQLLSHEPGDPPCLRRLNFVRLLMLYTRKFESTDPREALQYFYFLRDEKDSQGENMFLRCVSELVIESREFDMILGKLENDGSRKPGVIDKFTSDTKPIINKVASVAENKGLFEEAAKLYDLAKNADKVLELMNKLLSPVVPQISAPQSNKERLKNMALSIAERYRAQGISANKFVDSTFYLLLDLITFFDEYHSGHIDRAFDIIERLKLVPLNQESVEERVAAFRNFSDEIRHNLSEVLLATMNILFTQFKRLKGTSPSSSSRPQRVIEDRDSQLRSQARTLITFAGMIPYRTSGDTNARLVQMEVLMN
# UniProt O43913, sequence (O43913 whole entry, looked up): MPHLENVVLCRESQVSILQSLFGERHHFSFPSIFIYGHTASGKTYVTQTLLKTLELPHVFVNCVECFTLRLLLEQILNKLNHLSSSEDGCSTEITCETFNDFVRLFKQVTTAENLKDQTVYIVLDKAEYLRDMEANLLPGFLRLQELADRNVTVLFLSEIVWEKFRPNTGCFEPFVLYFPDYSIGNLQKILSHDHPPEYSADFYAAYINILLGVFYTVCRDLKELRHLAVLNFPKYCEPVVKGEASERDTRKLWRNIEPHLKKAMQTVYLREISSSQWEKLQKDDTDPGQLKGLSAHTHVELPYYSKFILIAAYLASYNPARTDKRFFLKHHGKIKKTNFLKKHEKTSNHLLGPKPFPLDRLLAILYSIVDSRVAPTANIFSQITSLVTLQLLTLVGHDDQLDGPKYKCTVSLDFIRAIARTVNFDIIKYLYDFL
# UniProt O60934, sequence (O60934 whole entry, looked up): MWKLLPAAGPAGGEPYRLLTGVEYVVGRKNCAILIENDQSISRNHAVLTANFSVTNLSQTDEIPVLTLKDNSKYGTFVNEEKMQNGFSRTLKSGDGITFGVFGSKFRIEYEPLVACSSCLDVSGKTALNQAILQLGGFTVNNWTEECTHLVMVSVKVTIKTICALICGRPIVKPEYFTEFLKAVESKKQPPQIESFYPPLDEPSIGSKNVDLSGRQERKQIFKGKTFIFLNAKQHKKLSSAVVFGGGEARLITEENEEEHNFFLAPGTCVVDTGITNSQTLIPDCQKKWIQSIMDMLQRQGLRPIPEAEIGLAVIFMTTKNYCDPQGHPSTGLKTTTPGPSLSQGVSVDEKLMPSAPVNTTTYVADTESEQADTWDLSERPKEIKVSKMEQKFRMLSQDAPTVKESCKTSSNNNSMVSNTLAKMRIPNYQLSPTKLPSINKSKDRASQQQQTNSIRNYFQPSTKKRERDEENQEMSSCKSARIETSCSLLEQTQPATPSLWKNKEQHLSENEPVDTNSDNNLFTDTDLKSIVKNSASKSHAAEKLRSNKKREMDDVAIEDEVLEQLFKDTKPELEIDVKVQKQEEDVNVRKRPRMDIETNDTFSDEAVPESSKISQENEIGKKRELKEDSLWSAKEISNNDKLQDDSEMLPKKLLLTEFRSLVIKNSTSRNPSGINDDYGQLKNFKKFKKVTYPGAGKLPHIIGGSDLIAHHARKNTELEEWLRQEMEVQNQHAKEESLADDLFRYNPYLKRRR
# UniProt Q8TD19, sequence (Q8TD19 whole entry, looked up): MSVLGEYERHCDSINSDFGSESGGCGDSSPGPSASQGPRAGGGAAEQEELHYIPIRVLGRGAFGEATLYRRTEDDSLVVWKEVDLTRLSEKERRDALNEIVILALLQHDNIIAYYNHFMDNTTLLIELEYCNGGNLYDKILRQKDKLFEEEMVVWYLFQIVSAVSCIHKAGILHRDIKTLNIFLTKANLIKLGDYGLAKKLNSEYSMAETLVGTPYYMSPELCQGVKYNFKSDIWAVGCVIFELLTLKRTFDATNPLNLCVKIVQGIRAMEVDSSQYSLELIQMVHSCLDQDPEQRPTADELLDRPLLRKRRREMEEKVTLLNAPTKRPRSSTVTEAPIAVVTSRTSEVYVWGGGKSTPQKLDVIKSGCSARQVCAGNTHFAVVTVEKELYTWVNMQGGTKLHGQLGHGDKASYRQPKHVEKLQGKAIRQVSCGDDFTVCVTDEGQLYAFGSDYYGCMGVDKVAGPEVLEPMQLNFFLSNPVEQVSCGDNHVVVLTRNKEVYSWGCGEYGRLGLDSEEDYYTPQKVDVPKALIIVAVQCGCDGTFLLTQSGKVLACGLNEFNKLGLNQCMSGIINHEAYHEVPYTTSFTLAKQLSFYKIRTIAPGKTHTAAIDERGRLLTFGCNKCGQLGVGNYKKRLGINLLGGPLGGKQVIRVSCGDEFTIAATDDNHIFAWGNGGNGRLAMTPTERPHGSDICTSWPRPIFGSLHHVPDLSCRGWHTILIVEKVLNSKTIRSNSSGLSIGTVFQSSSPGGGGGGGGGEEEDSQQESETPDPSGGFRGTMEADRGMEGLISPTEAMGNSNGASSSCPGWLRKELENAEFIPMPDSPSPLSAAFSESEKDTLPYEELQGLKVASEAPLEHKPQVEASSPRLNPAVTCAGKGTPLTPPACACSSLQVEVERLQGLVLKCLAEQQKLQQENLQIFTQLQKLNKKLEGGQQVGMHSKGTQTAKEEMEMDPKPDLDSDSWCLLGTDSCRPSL
Target,log2 fold change (vemurafenib),log2 fold change [1],log2 fold change (barasertib),log2 fold change [2],log2 fold change (volasertib),log2 fold change [3],log2 fold change [4],log2 fold change [5],log2 fold change (saracatinib),log2 fold change (sotrastaurin),log2 fold change (alvocidib),log2 fold change (Tubastatin A),log2 fold change [6],log2 fold change (defactinib),log2 fold change [7],log2 fold change (encorafenib),log2 fold change [8],log2 fold change (alisertib),log2 fold change [9],log2 fold change (gefitinib)
NEK9 (UniProt Q8TD19),-0.001,0.054,-0.008,0.004,-0.01,0.004,-0.046,0.048,0.035,-0.016,-0.062,-0.062,0.193,0.08,-0.009,-0.018,-0.008,-0.048,-0.01,-0.039
NAA35 (UniProt Q5VZE5),0,0.015,-0.01,0.05,-0.026,0.001,0.179,-0.035,0.026,0.006,0.018,-0.056,-0.007,0.034,0,0.01,-0.001,-0.026,-0.006,-0.008
ORC5 (UniProt O43913),-0.059,-0.001,-0.052,-0.156,-0.023,0.013,-0.038,0.01,-0.001,0.024,0.001,-0.163,0.001,0.062,-0.008,0.049,0.165,-0.004,0.006,-0.011
NUMBL (UniProt Q9Y6R0),-0.06,0.014,-0.005,-0.009,-0.037,0.189,0.032,-0.011,0.052,-0.278,-0.032,-0.103,-0.023,-0.218,0.023,0.189,-0.068,-0.064,0.044,0.09
NMT1 (UniProt P30419),0.024,0.016,-0.025,0.014,-0.002,0.01,-0.04,0.001,0.003,0.025,0.021,0.001,0.001,0.031,0.011,-0.001,0.087,-0.005,0.007,-0.006
NUP93 (UniProt Q8N1F7),-0.001,0.014,0.036,-0.069,-0.094,0.044,-0.048,-0.079,0.013,0.028,-0.006,-0.085,-0.013,0.023,-0.097,0.029,0.027,0.01,-0.007,0.014
MVB12A (UniProt Q96EY5),-0.017,0.005,-0.04,0.094,-0.001,0.03,0.009,-0.001,0.015,0.01,-0.019,-0.221,-0.009,0.056,0.037,-0.015,-0.012,-0.011,-0.035,-0.055
MRPL51 (UniProt Q4U2R6),0.032,0.028,0,-0.044,0.022,0.038,-0.309,0.16,0.02,0.008,-0.039,-0.018,0.016,0.198,-0.002,0.088,-0.208,-0.005,-0.005,-0.044
NFATC2IP (UniProt Q8NCF5),-0.024,0.069,0.041,0.033,0.006,0,0.076,-0.031,0.003,-0.004,-0.015,0.002,0.052,0,0.002,0.003,-0.208 (active),-0.009,-0.001,0.023
NBN (UniProt O60934),0.011,0.011,0.037,-0.028,-0.019,-0.003,0.043,-0.058,0.025,0.001,0.008,-0.041,-0.006,-0.029,0.014,0.022,0.048,-0.009,0.018,-0.061
NARS2 (UniProt Q96I59),0.022,0.028,0,-0.025,-0.067,0.041,-0.091,0.027,0.001,-0.024,0.013,-0.157,-0.046,0.014,-0.04,-0.01,0.039,-0.006,-0.01,-0.016
OSBPL6 isoform 5 (UniProt Q9BZF3),-0.026,-0.021,-0.015,-0.052,-0.072,0.015,-0.004,0.084,-0.009,-0.035,-0.056,-0.05,-0.043,-0.063,-0.047,-0.005,0.015,-0.068,-0.004,0.164
NCK1 (UniProt P16333),0.049,0.003,-0.008,0.068,-0.011,-0.025,0.067,-0.05,0.015,0.014,0,-0.097,0.023,-0.02,-0.008,0.008,-0.068,-0.003,-0.007,0.026
NIFK (UniProt Q9BYG3),0.015,0.036,0.033,0.006,-0.027,0.009,0.093,-0.045,0.005,-0.018,0.009,-0.023,-0.023,0,0.095,0.039,-0.003,-0.073,-0.014,0.01
NUP160 (UniProt Q12769),-0.039,0.02,0.052,-0.106,-0.105,0.043,0.057,-0.058,0.043,-0.01,0.029,-0.143,0.045,0.004,-0.03,0.059,-0.195,0.015,0.004,0.031
NTPCR (UniProt Q9BSD7),0.055,-0.001,0.016,0.005,-0.066,0.032,-0.038,-0.021,-0.009,0.011,0.007,-0.163,0.055,0.009,0.027,0.005,-0.007,0.007,0.058,-0.057
